What all share (experiment): NCI-60 one-dose screen, 48 h (100 = growth as untreated, 0 = no growth, -100 = all killed)
One test concerns SR leukemia. To be noted: 10 µM unless noted.
A further test has as its system RPMI-8226 leukemia. The conditions noted are these: 10 µM.
A further test deals with OVCAR-8 ovarian. To be noted: 10 µM unless noted.
The test system of the next test is OVCAR-5 ovarian. To be noted: 10 µM unless noted.
The subject of the next test is OVCAR-4 ovarian. To be noted: 10 µM unless noted.
A further test has as its system SK-OV-3 ovarian. The conditions noted are these: 10 µM.
The subject of the next test is IGROV1 ovarian. To be noted: 10 µM unless noted.
A further test relates to OVCAR-3 ovarian. To be noted: 10 µM unless noted.
Another test has as its system HS 578T breast. To be noted: 10 µM unless noted.
The test system of the next test is NCI/ADR-RES ovarian. To be noted: 10 µM unless noted.
The subject of the next test is T-47D breast. The conditions noted are these: 10 µM.
For a further test, the system named is BT-549 breast. The conditions noted are these: 10 µM unless noted.
The subject of another test is MDA-MB-435 melanoma. To be noted: 10 µM unless noted.
The next test deals with SW-620 colon. The conditions noted are these: 10 µM unless noted.
Another test concerns MCF7 breast. The conditions noted are these: 10 µM unless noted.
The next test relates to HCT-116 colon. To be noted: 10 µM unless noted.
Another test relates to HCC-2998 colon. To be noted: 10 µM unless noted.
The next test deals with KM12 colon. To be noted: 10 µM unless noted.

This is part of a sample that, as a whole, favours compounds with a hit. Of some 83,000 tested, about 20% had one in any assay.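 Note: values are percent growth. 100 is the growth of untreated cells, values between 100 and 0 indicate rising inhibition; between -100 and 0 indicates cell death.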 Unmarked numbers belong to inactive results. The source made the active and inactive calls. Rule for the calls: active = growth percent below 10; inactive = the rest.

`COc1ccc(-c2c3c(N)c4c(nc3nc3c2c(C)nn3-c2ccccc2)CCCC4)cc1`: the growth is -25.8% (active) in the test with SR leukemia; -37.5% (active) in the test on RPMI-8226 leukemia; 83.1% in the test with OVCAR-8 ovarian; 90.1% with OVCAR-5 ovarian; 45.1% in the test on OVCAR-4 ovarian; 103% with SK-OV-3 ovarian. Further, the growth was 90.1% in the test on IGROV1 ovarian; 88.8% in the test on OVCAR-3 ovarian; 92.5% in the test with HS 578T breast; 86.6% with NCI/ADR-RES ovarian; 84% in the test with T-47D breast; 106% in the test on BT-549 breast. Further, the growth was 77.5% with MDA-MB-435 melanoma; 68.2% with SW-620 colon; 58.5% in the test with MCF7 breast; 31.8% in the test on HCT-116 colon; 100% in the test with HCC-2998 colon; 89.6% in the test with KM12 colon.

In the case of `C[C@H]1C(=O)C23CCC1C[C@@]21O[C@@H]2C(C)(C)C=CC(=O)C23COC1=O`, the growth with SR leukemia is 102%; in the test on RPMI-8226 leukemia, 93.5%; with OVCAR-8 ovarian, 101%; in the test on OVCAR-5 ovarian, 109%; with OVCAR-4 ovarian, 108%; with SK-OV-3 ovarian it was 102%. Further, the growth in the test with IGROV1 ovarian was 110%; with OVCAR-3 ovarian, 126%; in the test on HS 578T breast, 109%; with NCI/ADR-RES ovarian, 106%; in the test on T-47D breast, 98.4%; in the test on BT-549 breast, 106%. Moreover, the growth in the test with MDA-MB-435 melanoma is 107%; in the test with SW-620 colon it was 108%; in the test with MCF7 breast, 99.5%; in the test with HCT-116 colon, 96.5%; in the test on HCC-2998 colon, 104%; with KM12 colon it was 113%.

For the compound `O=c1[nH]c(-c2ccccn2)nc2sc3c(c12)CCCCCC3`, the growth was 22.1% with SR leukemia; 39.4% in the test on RPMI-8226 leukemia; 29.9% in the test with OVCAR-8 ovarian; 58.6% in the test with OVCAR-5 ovarian; 28% with OVCAR-4 ovarian; 45.2% in the test with SK-OV-3 ovarian. In addition, the growth in the test with IGROV1 ovarian is 42.4%; in the test on OVCAR-3 ovarian, 54.7%; in the test with HS 578T breast, 69.9%; in the test on NCI/ADR-RES ovarian it was 24.6%; with T-47D breast, 42.6%; in the test on BT-549 breast, 62.2%. In addition, the growth was 46.4% with MDA-MB-435 melanoma; 25% in the test on SW-620 colon; 29.6% in the test on MCF7 breast; 24.6% in the test on HCT-116 colon; 53.5% in the test on HCC-2998 colon; 33.6% with KM12 colon.

For `O=C1/C(=C/c2ccc(Oc3ccccc3)cc2)N=C(c2ccccc2)N1CCc1cccs1`, the growth in the test with SR leukemia is 81%; with RPMI-8226 leukemia, 69.7%; in the test with OVCAR-8 ovarian, 88.6%; with OVCAR-5 ovarian, 109%; in the test on OVCAR-4 ovarian it was 78%; in the test on SK-OV-3 ovarian it was 106%. Besides, the growth in the test on IGROV1 ovarian was 71.5%; with OVCAR-3 ovarian, 106%; with HS 578T breast, 58.7%; in the test with NCI/ADR-RES ovarian it was 83.9%; in the test on T-47D breast, 83.9%; in the test with BT-549 breast, 74.9%. For the same compound, the growth was 89.7% in the test with MDA-MB-435 melanoma; 80.1% with SW-620 colon; 81.8% in the test with MCF7 breast; 57.1% with HCT-116 colon; 96.6% in the test with HCC-2998 colon; 97.6% in the test on KM12 colon.

`COc1ccc(-n2c(SCc3cc(OC)c(OC)c(OC)c3)nc3ccc(C)cc3c2=O)c(OC)c1`: the growth in the test on SR leukemia was 7.68% (active); with RPMI-8226 leukemia it was -4.23% (active); in the test with OVCAR-8 ovarian, 45.6%; in the test on OVCAR-5 ovarian it was 43.2%; with OVCAR-4 ovarian, 57.4%; with SK-OV-3 ovarian, 45.3%. In addition, the growth is 35.7% with IGROV1 ovarian; -4.61% (active) with OVCAR-3 ovarian; 6.73% (active) with HS 578T breast; 1.42% (active) in the test with NCI/ADR-RES ovarian; 33.1% with T-47D breast; 32.1% in the test on BT-549 breast. The growth in the test on MDA-MB-435 melanoma was -55% (active); in the test with SW-620 colon, 21%; in the test with MCF7 breast, 15.5%; in the test on HCT-116 colon, 18.1%; with HCC-2998 colon, 45.5%; in the test on KM12 colon it was 18.1%.

Take `O=C1c2ccccc2-c2nnc(-c3ccc(Br)cc3)cc21`: the growth in the test on SR leukemia was 11.6%; in the test on RPMI-8226 leukemia, 27.4%; in the test with OVCAR-8 ovarian it was 77.7%; with OVCAR-5 ovarian, 110%; with OVCAR-4 ovarian it was 10.1%; with SK-OV-3 ovarian, 91.6%. Further, the growth in the test on IGROV1 ovarian is 40.4%; in the test on OVCAR-3 ovarian, -23% (active); in the test with HS 578T breast it was 48.2%; with NCI/ADR-RES ovarian, 9.3% (active); in the test with T-47D breast, 52.7%; in the test with BT-549 breast, 71.5%. In addition, the growth in the test with MDA-MB-435 melanoma was -69.1% (active); in the test with SW-620 colon it was 73.3%; with MCF7 breast, 14.8%; in the test with HCT-116 colon it was 1.98% (active); in the test on KM12 colon it was 64%.

Consider `CN([N-]C(=O)CC(=O)[N-]N(C)C(=S)c1ccccc1)C(=S)c1ccccc1.[Cu+2]`, for which the growth was -17.7% (active) in the test with SR leukemia; -13.7% (active) in the test with RPMI-8226 leukemia; -39.1% (active) in the test with OVCAR-8 ovarian; -53.4% (active) with OVCAR-5 ovarian; -98.4% (active) with OVCAR-4 ovarian; -99.1% (active) with SK-OV-3 ovarian. For the same compound, the growth with IGROV1 ovarian is -93.2% (active); in the test on OVCAR-3 ovarian, -85.7% (active); with HS 578T breast, -12.3% (active); with NCI/ADR-RES ovarian, -3.82% (active); with T-47D breast it was -52.7% (active); with BT-549 breast it was -73% (active). The growth is -83.9% (active) with MDA-MB-435 melanoma; -67.4% (active) in the test with SW-620 colon; -48.3% (active) with MCF7 breast; -12.4% (active) in the test on HCT-116 colon; -94.2% (active) with HCC-2998 colon; -74.8% (active) in the test with KM12 colon.

Turning to `COc1ccc(/C=C2\CN(Cc3cn(CCCNc4ccnc5cc(Cl)ccc45)nn3)C/C(=C\c3ccc(OC)cc3)C2=O)cc1`, the growth in the test with SR leukemia is -6.55% (active); in the test on RPMI-8226 leukemia, 18%; in the test on OVCAR-8 ovarian, 1.09% (active); in the test with OVCAR-5 ovarian, 120%; in the test with OVCAR-4 ovarian it was 55.1%; with SK-OV-3 ovarian it was 70.7%. Besides, the growth with IGROV1 ovarian was 65%; with OVCAR-3 ovarian, 68.7%; in the test with HS 578T breast, 81.5%; with NCI/ADR-RES ovarian, 50.7%; with T-47D breast, 102%; in the test with BT-549 breast it was 44.3%. For the same compound, the growth with MDA-MB-435 melanoma was 60.2%; in the test with SW-620 colon, 46.4%; with MCF7 breast, 43.5%; with HCT-116 colon, 44.5%; in the test on HCC-2998 colon it was 95.1%; in the test with KM12 colon, 45.4%.

The values are drawn from PubChem BioAssay (NCI).
